Source: PubChem BioAssay (NCI)
Several values for one entry are separate records, joined by “and”; a condition that tells them apart may be missing. Equal values may be shown once. This is part of a sample that, as a whole, favours compounds with a hit. Of some 83,000 tested, about 20% had one in any assay.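 96-well plates, one dose, 48 hours. Percent growth reported; active if below 10.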 Activity calls are given as the source filed them.

What follows are compounds tested on HL-60(TB) leukemia (assay: NCI-60 one-dose screen, 48 h (100 = growth as untreated, 0 = no growth, -100 = all killed)). Conditions: 10 µM unless noted.

Row | SMILES | growth
1 | COc1cc(/C=C/C(=O)c2c(C)n([O-])c3ccccc3[n+]2=O)cc(OC)c1OC | -10.8% (active)
2 | Nc1cc(N)c(S(=O)(=O)O)cc1N=Nc1cc([N+](=O)[O-])ccc1O | 92.5% (inactive)
3 | COc1ccc(-c2nc3c(c(-c4ccccc4)nn3-c3ccccc3)c(-c3ccc(N4CCN(C)CC4)cc3)c2C#N)cc1 | 80.4% (inactive)
4 | COc1ccc(NC(=O)c2sc3nc(C)c(C(=O)/C=C/c4cccc(OC)c4)cc3c2N)cc1 | 33.6% (inactive)
5 | C[n+]1ccc(Nc2ccc(NC(=O)c3ccc(Nc4cc[n+](C)c5ccc(N)cc45)cc3)cc2)cc1 | 82.3% (inactive)
6 | COc1cc(NCCCCCCCNC(C)C)c2nccc(C)c2c1 | 75.1% (inactive) and 102% (inactive)
7 | CN1CCN(C(=O)c2ccc(NC(=O)Nc3ccc(-c4nc(N5CCOCC5)c5cccn5n4)cc3)cc2)CC1 | 7.69% (active)
8 | NC(=S)N/N=C1\CCCC(C(F)(F)F)C1 (configuration not stated) | 89% (inactive)
9 | Nc1nc(SCC#CCCl)c2[nH]cnc2n1 | 11% (inactive)
10 | O=C1c2ccc3c4c5ccc(c24)C(=O)N1CCCOCCCCOCCCNCc1ccc(cc1)CNCCCOCCCCOCCCN(C3=O)C5=O | -61.1% (active)
11 | CCNc1nc(-c2ccc(Cl)c(OC)c2)c(-c2ccnc(NCCCNS(=O)(=O)c3ccc(Cl)cc3)n2)s1 | 34.9% (inactive)
12 | CCOC(=O)C1=C(NC)OCC1=O | 91.7% (inactive)
13 | CN(C)CCCC1(c2ccc(F)cc2)OCc2cc(-c3cccc4[nH]ccc34)ccc21 (configuration not stated) | 31.6% (inactive)
14 | Cc1ccc(-c2nnc(COc3ccc(-c4nnc(N)s4)cc3)o2)cc1 | 96.4% (inactive)
15 | COc1ccc2c(=O)cc(-c3ccccc3)[nH]c2c1 | 11.5% (inactive) and -29.9% (active)
16 | O=C(/C=C/c1ccccc1)c1cccc(OCCCOc2cccc(C(=O)/C=C/c3ccccc3)c2)c1 | 82.3% (inactive)
17 | Cc1ccc(S(=O)(=O)Nc2sccc2-c2nc(-c3ccccc3)no2)cc1 | 105% (inactive)
18 | Cc1ccc(Nc2ccc(Nc3ccc(C)cc3S(=O)(=O)O)c3c2C(=O)c2ccccc2C3=O)c(S(=O)(=O)O)c1 | 99.4% (inactive)
19 | Cc1ccc(Nc2nc(N)c3ccccc3n2)cc1Cl | 78.2% (inactive)

Row | SMILES | growth
20 | CCN1CCN(C(=O)[C@]23CCC(C)(C)C[C@@H]2C2=CC[C@@H]4[C@@]5(C)CCC(=O)C(C)(C)[C@@H]5CC[C@@]4(C)[C@]2(C)CC3)CC1 | -35.8% (active)
21 | Ic1ccc2[nH]cc(SSc3c[nH]c4ccc(I)cc34)c2c1 | -21.7% (active)
22 | CCOC(=O)c1cc(C(=O)OCC)c(C)nc1C | 96.9% (inactive)
23 | CNCc1cccc2c1OCCOCCOCCN(CCN1CCOCC1)S(=O)(=O)c1ccc(cc1)-c1cnc(N)c(n1)C(=O)N2 | -23.5% (active)
24 | Nc1nc(SC/C=C/CCl)c2[nH]cnc2n1 | 97.8% (inactive) and 103% (inactive)
25 | COc1ccc(Nc2nnc(SCc3ccccc3F)s2)cc1 | 86% (inactive)
26 | Clc1ccc2c(NCCCNCc3ccc4c(c3)OCO4)ccnc2c1 | 76.3% (inactive)
27 | O=C(Nc1nc2ccccc2s1)c1ccc(F)cc1 | 111% (inactive)
28 | COc1ccc(S(=O)(=O)N2CCOCC2)cc1NC(=O)c1[nH]c(C)c2c1CCCCC2=O | 99.6% (inactive) and 15% (inactive)
29 | C=CCOc1ccc2c(c1)CC=C1[C@@H]2CC[C@]2(C)C(=O)/C(=N/O)C[C@@H]12 | 22.7% (inactive)
30 | COc1cc(C)c(Cl)cc1C1=NN(c2ccc(S(N)(=O)=O)cc2)C(/C=C/c2ccccc2)C1 (configuration not stated) | 63.6% (inactive)
31 | Clc1cnc(Nc2ccc(OCCN3CCCC3)cc2)nc1NCc1ccco1 | -26.5% (active)
32 | Cc1cc(-c2ccccc2)c(C)n1Cc1ccc(Cl)cc1 | -27.2% (active)
33 | Nc1c(C(=O)Nc2cccc3ccccc23)sc2nc3c(cc12)COCC3 | -4.22% (active)
34 | CCCCCOc1ccc(/C=N/Nc2cc(C)nc3ccc(Br)cc23)cc1 | -2.49% (active)
35 | COC(=O)c1ccc2[nH]c(O)c(C(=Nc3ccc(N(C)C(=O)CN4CCN(C)CC4)cc3)c3ccc(C)cc3)c2c1 | -55.7% (active)
36 | COc1cc(-c2csc(NC(=O)Nc3ccc(Cl)cc3Cl)n2)cc(OC)c1OC | 17% (inactive)
37 | O=C(C[C@]1(O)C(=O)Nc2ccccc21)c1cccc(C(F)(F)F)c1 | 102% (inactive)
